Laboratory results reported in the supplement of paper PMC6089552.
In all, about 3,200 compounds went through this assay and about 300 (9.4%) showed activity. Many of the other results were omitted from the sample, so actives are more common in it than they were.

Tested on: A673/TR/shEF
Assay: cell viability (LOESS-normalised, relative to median of negative controls) (log2 ratio); higher = more viable cells (less compound effect), active = hit call of the paper (over 3 MAD below the median)
Conditions: treatment time: 72 h
Method in brief: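 For three days, A673/TR/shEF Ewing sarcoma cells in 384-well plates (1,500 per well) were treated with library compounds at two or more concentrations or with DMSO controls, after doxycycline had been added or withheld 24 h beforehand to induce EWS-FLI1 shRNA knockdown. Viability was read by CellTiter-Glo luminescence on an Envision reader. The data were LOESS-corrected per plate, divided by the median of negative controls and log2-transformed.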

[1] = 0.25 µM, library screen: screen2, EWS-FLI1 expression: high (no doxycycline)
[2] = 0.25 µM, library screen: screen2, EWS-FLI1 expression: low (doxycycline-induced shRNA knockdown)
[3] = 2.5 µM, library screen: screen2, EWS-FLI1 expression: high (no doxycycline)
[4] = 2.5 µM, library screen: screen2, EWS-FLI1 expression: low (doxycycline-induced shRNA knockdown)
[5] = 0.25 µM, library screen: screen1, EWS-FLI1 expression: high (no doxycycline)
[6] = 0.25 µM, library screen: screen1, EWS-FLI1 expression: low (doxycycline-induced shRNA knockdown)
[7] = 2.5 µM, library screen: screen1, EWS-FLI1 expression: high (no doxycycline)
[8] = 2.5 µM, library screen: screen1, EWS-FLI1 expression: low (doxycycline-induced shRNA knockdown)
[9] = 0.025 µM, library screen: screen1, EWS-FLI1 expression: high (no doxycycline)
[10] = 0.025 µM, library screen: screen1, EWS-FLI1 expression: low (doxycycline-induced shRNA knockdown)
[11] = 25 µM, library screen: screen1, EWS-FLI1 expression: high (no doxycycline)
[12] = 25 µM, library screen: screen1, EWS-FLI1 expression: low (doxycycline-induced shRNA knockdown)

Measured: cell viability (log2)

CCCN(CCC)C1CCc2cccc(O)c2C1 (centres undefined)
inactive: [1] 0.114 | [2] 0.0781 | [3] 0.143 | [4] 0.0595

CC(C)[C@]12O[C@H]1[C@@H]1O[C@@]13[C@@]1(C)CCC4=C(COC4=O)[C@@H]1C[C@@H]1O[C@@]13C2=O
active: [5] -2.66 | [6] -3.01 | [7] -3.24 | [8] -2.91

CC(C)c1ccc2c(c1O)CCC1C3=C(CCC21C)C(=O)OC3 (centres undefined)
inactive: [5] 0.0257 | [6] 0.104 | [7] 0.151 | [8] 0.343

O=C1C(Cl)=C(Cl)C(=O)C(Cl)=C1Cl
inactive: [5] 0.0885 | [6] 0.0373 | [7] 0.114 | [8] 0.156

ClC1C(Cl)C(Cl)C(Cl)C(Cl)C1Cl (centres undefined)
inactive: [5] 0.118 | [6] 0.0584 | [7] 0.159 | [8] -0.0362

C[N+]1(C)C2CC(OC(=O)[C@H](CO)c3ccccc3)CC1C1OC12 (some centres undefined)
inactive: [1] 0.208 | [2] 0.126 | [3] 0.131 | [4] 0.157

CCNC(=O)[C@H]1O[C@@H](n2cnc3c(N)ncnc32)[C@H](O)[C@@H]1O
inactive: [1] 0.186 | [2] 0.0998 | [3] 0.0806 | [4] 0.122

COc1cccc2c1cc([N+](=O)[O-])c1c(C(=O)O)cc3c(c12)OCO3
active: [7] -0.209
inactive: [5] 0.0105 | [6] 0.00257 | [8] -0.0027

COc1c2c(cc3c1OCO3)CCN(C)C2
inactive: [5] 0.00337 | [6] -0.0221 | [7] 0.133 | [8] 0.0446

CC(N)Cc1c[nH]c2ccccc12 (centres undefined)
inactive: [1] 0.229 | [2] 0.175 | [3] 0.0609 | [4] 0.105

CCn1cnc2c(Nc3cccc(Cl)c3)nc(N[C@@H]3CCCC[C@@H]3N)nc21
active: [3] -0.199
inactive: [1] 0.222 | [2] 0.14 | [4] -0.0222

C[C@H]1C[C@@H](O)[C@]2(O)[C@@]13CC(=O)OC[C@@]2(C)[C@](C)(O)C(=O)C3
inactive: [5] 0.0914 | [6] -0.0111 | [7] 0.0806 | [8] 0.024

CN[C@@H]1C[C@H]2O[C@@](C)([C@@H]1OC)n1c3ccccc3c3c4c(c5c6ccccc6n2c5c31)C(=O)NC4
active: [9] -2.08 | [10] -1.86 | [5] -3.68 | [6] -3.78 | [7] -4.25 | [8] -4.31 | [11] -4.11 | [12] -4.31

CC(=O)O[C@H]1C[C@@H](OC(C)=O)C(C)(C)C2C[C@@H](OC(C)=O)[C@]3(C)C(CC[C@@]4(C)[C@H](c5ccoc5)C(=O)[C@H]5O[C@]543)[C@]21C (some centres undefined)
inactive: [5] 0.0663 | [6] 0.135 | [7] 0.0399 | [8] 0.171

c1ccc2c(c1)cc1ccc3cccc4ccc2c1c34
inactive: [5] 0.0949 | [6] 0.14 | [7] 0.11 | [8] 0.179

Cc1c(N)nc(C(CC(N)=O)NCC(N)C(N)=O)nc1C(=O)NC(C(=O)NC(C)C(O)C(C)C(=O)NC(C(=O)NCCc1nc(-c2nc(C(=O)NCCC[S+](C)C)cs2)cs1)C(C)O)C(O[C@@H]1O[C@@H](CO)[C@@H](O)[C@H](O)[C@@H]1O[C@H]1O[C@H](CO)[C@@H](O)[C@H](OC(N)=O)[C@@H]1O)c1cnc[nH]1 (some centres undefined)
inactive: 0.103 µM, library screen: screen3, EWS-FLI1 expression: high (no doxycycline) 0.0914 | 0.103 µM, library screen: screen3, EWS-FLI1 expression: low (doxycycline-induced shRNA knockdown) 0.135 | 0.308 µM, library screen: screen3, EWS-FLI1 expression: high (no doxycycline) 0.115 | 0.308 µM, library screen: screen3, EWS-FLI1 expression: low (doxycycline-induced shRNA knockdown) 0.0961 | 0.926 µM, library screen: screen3, EWS-FLI1 expression: high (no doxycycline) 0.0288 | 0.926 µM, library screen: screen3, EWS-FLI1 expression: low (doxycycline-induced shRNA knockdown) 0.0331 | 2.8 µM, library screen: screen3, EWS-FLI1 expression: high (no doxycycline) 0.152 | 2.8 µM, library screen: screen3, EWS-FLI1 expression: low (doxycycline-induced shRNA knockdown) 0.1 | 8.3 µM, library screen: screen3, EWS-FLI1 expression: high (no doxycycline) 0.12 | 8.3 µM, library screen: screen3, EWS-FLI1 expression: low (doxycycline-induced shRNA knockdown) 0.0649 | 25 µM, library screen: screen3, EWS-FLI1 expression: high (no doxycycline) 0.18 | 25 µM, library screen: screen3, EWS-FLI1 expression: low (doxycycline-induced shRNA knockdown) 0.0742

O=C(CCCN1CCC2(CC1)C(=O)N(CCc1ccc(N=C=S)cc1)CN2c1ccccc1)c1ccc(F)cc1
inactive: [1] 0.156 | [2] 0.15 | [3] 0.122 | [4] 0.0672

C[C@@]12C(=O)OC(=O)[C@]1(C)[C@H]1CC[C@@H]2O1
inactive: [9] 0.0446 | [10] 0.00348 | [5] 0.0474 | [6] -0.0807 | [1] 0.254 | [2] 0.0884 | [7] 0.0534 | [8] 0.0478 | [3] 0.0871 | [4] 0.00613 | [11] 0.0285 | [12] -0.0214

CC1(C(=O)O)C2CCC(O2)C1(C)C(=O)O (centres undefined)
active: [11] -0.932 | [12] -0.597
inactive: [9] 0.144 | [10] -0.0798 | [5] 0.0748 | [6] -0.099 | [1] 0.137 | [2] 0.0724 | [7] -0.00382 | [8] -0.0912 | [3] 0.0145 | [4] 0.0152
